GAA850 FXN act: activators of GAA850 frataxin (FXN) promoter; HEK293 lucGAA850 FXN promoter luciferase reporter, 24 h; percent of 10 µM SAHA response; AID 540364; 360,000 compounds, 0.56% hits; activation, % at 6 µM;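 active means activation above the average of all compounds screened plus 3 SD, cutoff fixed separately per campaign, cut at about 7.5% in these data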
GalR3 antagonist: human GalR3 antagonism. O60755. HEK293 GalR3-CNG cAMP membrane potential fluorescence; galR3 body fused to GalR1 C-terminus. inhibition, % at 3 µM. 360,000 compounds, 0.44% hits;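 active means inhibition above the screen-wide average plus 3 SD, cut at about 13% in these data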;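 further: forskolin and galanin both at EC90 stimulate the cells; cAMP rise reported by CNG channel membrane potential dye signal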
Target sequence (O60755 1-299 limits assumed): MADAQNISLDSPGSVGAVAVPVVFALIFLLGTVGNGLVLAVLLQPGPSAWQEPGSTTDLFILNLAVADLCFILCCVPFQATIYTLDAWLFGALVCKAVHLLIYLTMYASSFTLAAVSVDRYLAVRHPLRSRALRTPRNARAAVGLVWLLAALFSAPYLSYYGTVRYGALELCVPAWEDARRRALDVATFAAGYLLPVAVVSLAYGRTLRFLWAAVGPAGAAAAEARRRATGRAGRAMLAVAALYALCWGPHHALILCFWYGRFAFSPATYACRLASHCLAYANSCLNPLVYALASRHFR
HIF activator: HIF pathway transcriptional activation | U2OS HRE-luciferase reporter, luminescence; normalized: DMSO 0%, desferrioxamine 100% | activation, % at 7.5 µM (by protocol) | 300,000 compounds, 0.32% hits | AID 1910;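 active means mean activation of at least 10% of the iron chelator positive control signal, with at least half of replicates also reaching 10%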
SMARCA2 act: activators of SMARCA2 function; MG213 cells, MMTV-luciferase reporter, dexamethasone, overnight; activation, % at 9.1 µM; 370,000 compounds, 1% hits; in the data active means activation above about 7.8%
Hsp70 activator: transcriptional activators of Hsp70; HeLa Hsp70 promoter luciferase reporter, luminescence; scaled: vehicle 0, proteasome-inhibitor control 100%; activation, % at 10 µM; 200,000 compounds, 0.04% hits;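 active means activation above the mean across all tested compounds plus 3 SD, cutoff set per campaign, cut at about 5.5% in these data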
SMARCA2 conf: SMARCA2 activation, confirmation screen; activation, % at 9.1 µM; AID 652260; shares compounds with SMARCA2 act; 3,500 compounds, 30% hits; MG213 cells, MMTV-luciferase with dexamethasone, luminescence, overnight; MG213 cells expressing E1A, Rb sequestered; DMSO wells 0%, reference activator 100%;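 active means activation above its plate's cutoff, the mean activation of tested wells plus 3 SD, cut at about 7.9% in these data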
VP16 Luc act: counter-screen for SMARCA2 activators: GAL4-VP16 luciferase reporter activation; shares compounds with SMARCA2 act; HEK293 GAL4-VP16 pG5luc reporter, luciferase luminescence; scaled: DMSO wells 0%, SAHA wells 100%; activation, % at 9.1 µM; 3,500 compounds, 41% hits; AID 686939;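 active means activation above the solvent-only control well mean plus 3 SD, averaged across control plates, cut at about 5.2% in these data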
Large screens that a line does not name were inactive (follow-up assays come after a bar, where shown). The list is not random: actives were taken first. Their share in the collection is about 2.2%.

OCCNCc1ccc(-c2ccccc2)cc1	SMARCA2 act 8.2 | SMARCA2 conf inactive | VP16 Luc act inactive
COc1ccc(CCN2CC(C(=O)NCCc3ccccc3)CC2=O)cc1OC (stereo not given)	SMARCA2 act 8.7 | SMARCA2 conf inactive | VP16 Luc act inactive
COCCNS(=O)(=O)c1ccc(F)c(OC)c1	SMARCA2 act 14 | SMARCA2 conf inactive | VP16 Luc act inactive
Cc1ccc(-c2cc(-c3nnc(SCC(=O)Nc4ccccc4-c4ccccc4)n3N)[nH]n2)cc1	none (no result: GAA850 FXN act, GalR3 antagonist, HIF activator, Hsp70 activator)
CN(C)/C=N/c1nc2nccc(-c3ccc(F)cc3)n2n1	none
O=C(NCc1cccs1)c1ccc([N+](=O)[O-])cc1Cl	SMARCA2 act 13 | SMARCA2 conf inactive | VP16 Luc act inactive
CCOC(=O)[C@@]12CCCC=C1N(CCc1ccc(Cl)cc1)C(=O)[C@H]2CC(=O)NCC1CCCCC1	none (no result: GAA850 FXN act, GalR3 antagonist, HIF activator, Hsp70 activator)
COc1cccc(-c2ccc3c(N)c(C(=O)NC4CC4)sc3n2)c1	SMARCA2 act 13 (no result: Hsp70 activator) | SMARCA2 conf inactive | VP16 Luc act 8.5
Cc1cccc(-c2nsc(SCC(=O)Nc3ccc4c(c3)OCO4)n2)c1	SMARCA2 act 9.7 | SMARCA2 conf inactive | VP16 Luc act inactive
CN[C@H]1C[C@H]2c3[nH]c4c(-c5ccc6c(c5)OCO6)cccc4c3CCN2C[C@H]1[C@H](C)O	none (no result: GAA850 FXN act, GalR3 antagonist, HIF activator, Hsp70 activator)
CCn1c2ccccc2c2cc(NC(=O)COC(=O)c3cc(F)ccc3F)ccc21	none (no result: GAA850 FXN act, GalR3 antagonist, HIF activator, Hsp70 activator)
Cc1cc(NS(=O)(=O)c2ccc(NC(=O)CSc3nnc(-c4ccc(Cl)cc4)n3Cc3ccco3)cc2)nc(C)n1	SMARCA2 act 9.5 (no result: GAA850 FXN act, GalR3 antagonist, HIF activator, Hsp70 activator) | SMARCA2 conf inactive | VP16 Luc act inactive
COc1ccc(-n2nc(C(=O)NCC(=O)N3CCN(c4ccccn4)CC3)c3ccccc3c2=O)cc1	SMARCA2 act 11 | SMARCA2 conf inactive | VP16 Luc act inactive
C#CCN1CC(N(C)CCOC(=O)CC2C=CCC2)CS1(=O)=O (stereo not given)	none (no result: GAA850 FXN act, GalR3 antagonist, HIF activator, Hsp70 activator)
COc1ccc(/C(N)=N/OC(=O)C2CCCCC2)cc1	none (no result: Hsp70 activator)
CN(CCc1ccccn1)C(=O)Cn1nc(-c2ccccc2)ccc1=O	none (no result: GAA850 FXN act, GalR3 antagonist, HIF activator, Hsp70 activator)
Cc1cc(C)n(C(=O)c2ccc(C)o2)n1	SMARCA2 act 8.7 | SMARCA2 conf inactive | VP16 Luc act inactive
CC1(C)CC(=O)C(N=Nc2ccc(Br)cc2)=C(O)C1	SMARCA2 act 8.3 (no result: Hsp70 activator) | SMARCA2 conf 10.6 | VP16 Luc act inactive
Cc1ccc(C2CC(=O)C=C(Nc3ccc(Cl)cc3)C2)cc1 (stereo not given)	SMARCA2 act 9.9 | SMARCA2 conf inactive | VP16 Luc act inactive
CCN1CCN(c2ccc(NC(=O)c3cccc(F)c3)cc2Cl)CC1	SMARCA2 act 14 | SMARCA2 conf 9.1 | VP16 Luc act 5.8
Cc1nnc(N/N=C/c2ccc(-c3ccc(Br)cc3)o2)n1N	none
COC(=O)c1cc2c(c3c4ccccc4n(S(=O)(=O)c4ccc(OC)cc4)c13)C(=O)N(Cc1ccco1)C2	none (no result: GAA850 FXN act, HIF activator, Hsp70 activator)
CCOc1ccc(OCc2ccc(C(=O)N3CCc4ccccc4C3)o2)cc1	SMARCA2 act 13 | SMARCA2 conf inactive | VP16 Luc act inactive
O=C(CSc1nnc(-c2ccccc2)n1-c1ccccc1)NN=C/C=C\c1ccccc1[N+](=O)[O-]	none (no result: GAA850 FXN act, GalR3 antagonist, HIF activator, Hsp70 activator)
CCCCCCCCN1CCS(=O)(=O)N(Cc2ccc(OC)cc2)C(C(=O)OC)C1 (stereo not given)	none (no result: GAA850 FXN act, GalR3 antagonist, HIF activator, Hsp70 activator)
O=C(NC1CCCC1)C(c1ccc(F)cc1)N1CCC(O)(c2ccc(Cl)cc2)CC1 (stereo not given)	SMARCA2 act 13 (no result: GAA850 FXN act, HIF activator, Hsp70 activator) | SMARCA2 conf inactive | VP16 Luc act inactive
C[C@@H]1CN([C@H](C)CO)C(=O)c2cc(NC(=O)Nc3ccccc3)ccc2O[C@@H](C)CCCCO[C@H]1CN(C)S(C)(=O)=O	none (no result: GAA850 FXN act, HIF activator, Hsp70 activator)
CC(c1ccc(NC(=O)OC(C)(C)C)cc1)c1cn(C)c2ccccc12 (stereo not given)	none (no result: GAA850 FXN act, GalR3 antagonist, HIF activator, Hsp70 activator)
Fc1ccc(Nc2nc(NCc3ccccc3)nc3ccsc23)cc1	none (no result: HIF activator, Hsp70 activator)
Cc1nnc(SCC(=O)NC(=O)Nc2ccc3c(c2)OCCO3)s1	SMARCA2 act 11.0 | SMARCA2 conf inactive | VP16 Luc act inactive
COCC1CCN(C(=O)C2CCC(=O)N(Cc3ccc(Cl)cc3)C2)CC1 (stereo not given)	SMARCA2 act 8.3 (no result: Hsp70 activator) | SMARCA2 conf inactive | VP16 Luc act inactive
O=C(NCCN1CCCC1)c1ccc2c(=O)n(CCc3ccccc3)c(=O)[nH]c2c1	SMARCA2 act 8.2 | SMARCA2 conf 10 | VP16 Luc act inactive
c1ccn2c(c1)nc1c2nc2ccccn21	SMARCA2 act 12 | SMARCA2 conf inactive | VP16 Luc act inactive
CCCCn1c(=N)n(CC(=O)c2ccc(OC)cc2)c2ccccc21	SMARCA2 act 9.4 (no result: GAA850 FXN act, Hsp70 activator) | SMARCA2 conf 20 | VP16 Luc act inactive
Cc1sc2nc(SC3CCOC3=O)n(Cc3ccccc3)c(=O)c2c1C (stereo not given)	none
COc1cccc(NC(=O)Nc2nc3ncccn3c2-c2ccc(C)cc2)c1	none (no result: GAA850 FXN act, GalR3 antagonist, HIF activator, Hsp70 activator)
C[C@H]1C2CC(OC(=O)Nc3cccc(Cl)c3)C(C2)[C@H]2CCCCN21 (stereo not given in full)	none (no result: GAA850 FXN act, GalR3 antagonist, HIF activator, Hsp70 activator)
Cc1ccc(C)c(C(=O)Cn2ncc(Cl)c(Cl)c2=O)c1	SMARCA2 act 30.0 | SMARCA2 conf inactive | VP16 Luc act inactive
CCCCN1C[C@@H](COCc2ccccc2)Oc2cccc(F)c2S1(=O)=O	none (no result: GAA850 FXN act, GalR3 antagonist, HIF activator, Hsp70 activator)
c1ccc(-c2csc(Nc3ccc4c(c3)OCO4)n2)cc1	SMARCA2 act 11 (no result: GAA850 FXN act, HIF activator, Hsp70 activator) | SMARCA2 conf inactive | VP16 Luc act 9.3
COCCNc1c(-c2cc3ccc(C)c(C)c3[nH]c2=O)nc2ccccn12	SMARCA2 act 10 | SMARCA2 conf 18 | VP16 Luc act 6.4
CCOC(=O)NC[C@@]1(C(=O)OC)CC(=O)N(C)[C@@H]1c1ccccc1	none (no result: GAA850 FXN act, GalR3 antagonist, HIF activator, Hsp70 activator)
CCCCOP(=O)(c1ccc(N(C)C)cc1)C(O)c1ccc(N(C)C)cc1 (stereo not given)	none (no result: Hsp70 activator)
CCc1ccc2cc3c(cc2n1)C(=O)c1ccccc1-3	SMARCA2 act 8.6 (no result: GAA850 FXN act, HIF activator, Hsp70 activator) | SMARCA2 conf 12 | VP16 Luc act 13
O=C(NC(=S)NCC1COc2ccccc2O1)c1ccccc1 (stereo not given)	none
COc1cc(/C=N/N=C2/NC(=O)C(Cc3ccccc3)S2)ccc1O (stereo not given)	SMARCA2 act 9.0 | SMARCA2 conf inactive | VP16 Luc act 5.3
